In the supplement of paper PMC10849652:
About 7,900 targets were measured; listed, in parts, are those with a hit and a random draw of the rest. About 0.6% of all pairs of compound and target were hits.

Legend:
Experiment in all cases: log2 fold change, soluble protein after heating vs DMSO (PISA); higher = thermal stabilisation; K562 cells, 10 uM, 30 min; active = over 0.2 and 3.5 SD of the protein, either way, in both replicates (recomputed)
[1] = compound: C#Cc1cccc(Nc2ncnc3cc(OCCOC)c(OCCOC)cc23)c1 [erlotinib]
Procedure, shortened: (§1)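 Thermal stability values are relative to control samples and come from duplicates. They are expressed as log2 fold changes. For measurement, K562 cells (2×10^6 cells/mL) received 10 μM compound for 30 min, and aliquots were heated for 3 min over 48°C-58°C, pooled, and extracted at 4°C in PBS with 0.5% NP-40. Soluble protein, the supernatant after 21,000xg for 90 min, was quantified by TMTpro 16plex LC-MS/MS with equalised channel sums.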

[2] = compound: C/C(=N\NC(=O)C1=CC(=CC=C1)S(=O)(=O)N2CCOCC2)/C3=C(C=CC(=C3)Cl)O
Procedure, shortened: as §1

[3] = compound: C1=CC(=C(C=C1Cl)C2=NC3=NC=CN=C3C(=N2)NC4=CC=NC=C4)F
Procedure, shortened: as §1

[4] = compound: C1=CC(=CC=C1C2=NC3=C(N2)C=C(C=C3)C(=O)N)OC4=CC=C(C=C4)Cl
Procedure, shortened: as §1

[5] = compound: C1=CC2=C(C=CC(=C2)/C=C\3/C(=O)NC(=NCC4=CC=CS4)S3)N=C1
Procedure, shortened: as §1

[6] = compound: C1=CC2=NC=CN=C2C=C1/C=C/3\C(=O)NC(=O)S3
Procedure, shortened: as §1

[7] = compound: C1=CC=C(C=C1)C2=NC(=C(N2)C3=CC=NC=C3)C4=CC(=C(C=C4)Cl)O
Procedure, shortened: as §1

[8] = compound: C1=CC=C2C(=C1)C3=NNC4=CC=CC(=C43)C2=O
Procedure, shortened: as §1

[9] = compound: C1CCN(C1)C(=O)NC2=CC=CC(=C2)NC3=NC=C(C(=N3)NCCC4=CN=CN4)Br
Procedure, shortened: as §1

[10] = compound: C1CN(CCC1(CC2=CC=C(C=C2)Cl)N)C3=NC=NC4=C3C=CN4
Procedure, shortened: as §1

[11] = compound: C1COCCN1CCN2C3=CC=CC=C3N=C2NC(=O)C4=CC(=CC=C4)[N+](=O)[O-] [IRAK-1-4 Inhibitor I]
Procedure, shortened: as §1

[12] = compound: C=CC(=O)N1CCC[C@@H](n2nc(-c3ccc(Oc4ccccc4)cc3)c3c(N)ncnc32)C1 [ibrutinib]
Procedure, shortened: as §1

[13] = compound: CC(=O)c1cnc2ccc(-c3cc(Cl)c(O)c(Cl)c3)nc2c1N[C@H]1CC[C@H](CN(C)C)CC1
Procedure, shortened: as §1

[14] = compound: CC(C)(C)Cn1c(N)nc2ccc(-c3[nH]c(C(C)(C)C)nc3-c3ccc(F)cc3)nc21 [ralimetinib]
Procedure, shortened: as §1

[15] = compound: CC(C)(O)CC(=O)NCCn1ccc2ncnc(Nc3ccc(Oc4cccc(C(F)(F)F)c4)c(Cl)c3)c21
Procedure, shortened: as §1

[16] = compound: CC(C)C1=C2N=C(C=C(N2N=C1)NCC3=CC=CC=C3)NCCCCCCN
Procedure, shortened: as §1

[17] = compound: CC(C)C[C@@H](C=O)NC(=O)[C@H](CC(C)C)NC(=O)[C@H](CC(C)C)NC(=O)OCc1ccccc1
Procedure, shortened: as §1

[18] = compound: CC(C)N(C[C@H]1O[C@@H](n2cnc3c(N)ncnc32)[C@H](O)[C@@H]1O)[C@H]1C[C@@H](CCc2nc3cc(C(C)(C)C)ccc3[nH]2)C1 [pinometostat]
Procedure, shortened: as §1

[19] = compound: CC1=C(C(CC(=O)N1)C2=CC=C(C=C2)C(F)(F)F)C(=O)NC3=C(C=C4C(=C3)C=NN4)F
Procedure, shortened: as §1

[20] = compound: CC1=C(C2=C(C=C1)C(=O)C3=CC=CC=C3N2CCCN)C
Procedure, shortened: as §1

Measured: log2 fold change

HDAC1 (UniProt Q13547)
active: [1] 1.14
inactive: [2] 0.015 | [3] 0.011 | [4] -0.01 | [5] 0.16 | [6] 0.004 | [7] 0.021 | [8] -0.055 | [9] -0.004 | [10] -0.018 | [11] -0.033 | [12] -0.052 | [13] 0.056 | [14] 0.02 | [15] -0.021 | [16] -0.009 | [17] -0.067 | [18] 0.03 | [19] 0.003 | [20] 0.023

GEMIN5 (UniProt Q8TEQ6)
active: [16] -0.422 | [20] -0.28
inactive: [1] -0.007 | [2] 0.066 | [3] -0.049 | [4] 0.023 | [5] 0.037 | [6] 0.045 | [7] 0.01 | [8] 0.01 | [9] 0.015 | [10] 0.017 | [11] -0.037 | [12] -0.014 | [13] -0.155 | [14] 0.034 | [15] -0.049 | [17] 0.033 | [18] 0.043 | [19] 0.004

GTF2A2 (UniProt P52657)
Chain of UniProt P52657 (P52657 whole entry, looked up): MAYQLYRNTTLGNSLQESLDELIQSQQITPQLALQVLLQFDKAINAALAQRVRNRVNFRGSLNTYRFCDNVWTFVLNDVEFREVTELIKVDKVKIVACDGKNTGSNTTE
active: [20] -0.357
inactive: [1] -0.057 | [2] 0.048 | [3] 0.089 | [4] -0.005 | [5] 0.132 | [6] 0.038 | [7] -0.002 | [8] -0.02 | [9] 0.008 | [10] 0.07 | [11] 0.013 | [12] -0.028 | [13] -0.002 | [14] -0.078 | [15] -0.026 | [16] 0.051 | [17] -0.019 | [18] -0.064 | [19] 0.016

HDDC2 (UniProt Q7Z4H3)
Chain of UniProt Q7Z4H3 (Q7Z4H3 whole entry, looked up): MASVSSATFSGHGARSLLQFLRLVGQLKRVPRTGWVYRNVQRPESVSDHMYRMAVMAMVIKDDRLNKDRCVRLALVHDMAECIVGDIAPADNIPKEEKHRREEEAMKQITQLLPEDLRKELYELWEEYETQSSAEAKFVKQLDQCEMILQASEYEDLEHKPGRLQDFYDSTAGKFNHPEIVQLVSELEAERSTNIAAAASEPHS
inactive: [1] -0.014 | [2] 0.059 | [3] 0.039 | [4] 0.018 | [5] -0.072 | [6] 0.034 | [8] 0.024 | [9] -0.039 | [10] 0.076 | [11] 0.04 | [12] 0 | [13] 0.052 | [14] 0.085 | [15] 0.003 | [16] 0.074 | [17] 0 | [18] -0.076 | [19] -0.006 | [20] -0.007
active: [7] 0.292

H1FX (UniProt Q92522)
Chain of UniProt Q92522 (Q92522 whole entry, looked up): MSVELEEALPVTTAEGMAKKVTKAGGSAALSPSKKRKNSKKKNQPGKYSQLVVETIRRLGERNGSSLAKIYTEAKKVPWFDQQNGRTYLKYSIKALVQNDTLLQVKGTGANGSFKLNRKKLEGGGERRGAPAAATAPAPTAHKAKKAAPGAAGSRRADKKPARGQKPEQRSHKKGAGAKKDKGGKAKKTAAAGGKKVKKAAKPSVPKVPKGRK
inactive: [1] -0.285 | [2] -0.189 | [3] -0.379 | [4] 0.016 | [5] -0.12 | [6] -0.012 | [7] 0.033 | [8] 0 | [9] 0.076 | [10] -0.101 | [11] -0.171 | [12] 0.077 | [13] 0.231 | [14] 0.204 | [15] 0.031 | [16] 0.13 | [17] 0.09 | [18] 0.246 | [19] 0.02
active: [20] -0.718

GUK1 isoform 2 (UniProt Q16774)
Chain of UniProt Q16774 (Q16774 whole entry, looked up): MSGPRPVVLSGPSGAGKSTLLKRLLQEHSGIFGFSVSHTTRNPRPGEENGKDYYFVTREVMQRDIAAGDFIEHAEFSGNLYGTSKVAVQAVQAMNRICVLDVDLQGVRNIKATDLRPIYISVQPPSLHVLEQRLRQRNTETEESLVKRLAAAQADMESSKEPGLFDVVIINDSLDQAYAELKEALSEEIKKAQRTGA
inactive: [1] 0.009 | [2] 0.289 | [3] 0.092 | [4] 0 | [5] 0.004 | [6] 0 | [7] -0.02 | [8] 0.021 | [9] -0.03 | [10] 0.066 | [11] -0.076 | [12] -0.033 | [13] -0.162 | [14] 0.038 | [15] -0.234 | [16] -0.033 | [17] 0.167 | [18] -0.037 | [19] -0.074 | [20] 0.092

GPAT4 (UniProt Q86UL3)
Chain of UniProt Q86UL3 (Q86UL3 whole entry, looked up): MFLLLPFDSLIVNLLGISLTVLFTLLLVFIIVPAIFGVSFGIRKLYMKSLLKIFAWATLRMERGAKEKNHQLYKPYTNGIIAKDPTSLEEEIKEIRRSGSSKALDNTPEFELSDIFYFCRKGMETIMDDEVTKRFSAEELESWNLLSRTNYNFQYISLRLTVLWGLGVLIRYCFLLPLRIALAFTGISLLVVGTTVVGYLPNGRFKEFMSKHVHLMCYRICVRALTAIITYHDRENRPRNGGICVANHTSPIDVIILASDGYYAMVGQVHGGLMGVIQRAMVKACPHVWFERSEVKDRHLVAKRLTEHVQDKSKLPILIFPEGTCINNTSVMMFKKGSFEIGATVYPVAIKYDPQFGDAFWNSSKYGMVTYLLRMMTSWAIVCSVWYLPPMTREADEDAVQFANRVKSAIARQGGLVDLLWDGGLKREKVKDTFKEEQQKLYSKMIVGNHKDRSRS
inactive: [1] -0.017 | [2] -0.002 | [3] 0.06 | [4] -0.021 | [5] -0.016 | [6] -0.016 | [7] -0.01 | [8] 0.032 | [9] -0.087 | [10] 0.07 | [11] -0.144 | [12] -0.081 | [13] 0.044 | [14] -0.058 | [15] -0.09 | [16] 0.145 | [17] 0.007 | [18] -0.029 | [19] -0.015 | [20] 0.047

GAPVD1 isoform 6 (UniProt Q14C86)
active: [16] -0.278
inactive: [1] 0.008 | [2] 0.133 | [3] -0.036 | [4] -0.043 | [5] 0.033 | [6] 0.007 | [7] 0.002 | [8] 0.037 | [9] -0.012 | [10] -0.041 | [11] -0.044 | [12] -0.087 | [13] 0.005 | [14] 0.056 | [15] -0.111 | [17] 0.037 | [18] 0.094 | [19] 0.003 | [20] -0.003

HP1BP3 (UniProt Q5SSJ5)
Chain of UniProt Q5SSJ5 (Q5SSJ5 whole entry, looked up): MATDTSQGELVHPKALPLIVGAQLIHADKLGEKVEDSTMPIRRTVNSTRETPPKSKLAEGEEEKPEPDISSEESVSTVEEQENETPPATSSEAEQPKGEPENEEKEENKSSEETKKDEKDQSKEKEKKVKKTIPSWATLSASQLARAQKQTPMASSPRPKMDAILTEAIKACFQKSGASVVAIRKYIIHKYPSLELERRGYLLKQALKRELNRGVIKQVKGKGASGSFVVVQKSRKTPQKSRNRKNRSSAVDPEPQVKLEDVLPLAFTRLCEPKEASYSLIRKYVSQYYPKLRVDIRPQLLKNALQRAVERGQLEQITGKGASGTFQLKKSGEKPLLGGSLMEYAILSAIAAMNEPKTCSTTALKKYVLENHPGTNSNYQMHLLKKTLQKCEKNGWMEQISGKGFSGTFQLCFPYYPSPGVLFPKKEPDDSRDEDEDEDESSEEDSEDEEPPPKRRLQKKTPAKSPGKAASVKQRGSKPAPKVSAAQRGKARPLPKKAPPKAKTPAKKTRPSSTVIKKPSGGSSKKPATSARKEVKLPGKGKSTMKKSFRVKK
active: [20] -0.387
inactive: [1] 0.071 | [2] -0.035 | [3] -0.04 | [4] 0.028 | [5] 0.069 | [6] 0.064 | [7] -0.013 | [8] -0.044 | [9] 0.027 | [10] -0.155 | [11] -0.097 | [12] 0.003 | [13] 0.051 | [14] 0.089 | [15] -0.013 | [16] -0.031 | [17] 0.063 | [18] 0.092 | [19] -0.139

FOXK1 (UniProt P85037)
Chain of UniProt P85037 (P85037 whole entry, looked up): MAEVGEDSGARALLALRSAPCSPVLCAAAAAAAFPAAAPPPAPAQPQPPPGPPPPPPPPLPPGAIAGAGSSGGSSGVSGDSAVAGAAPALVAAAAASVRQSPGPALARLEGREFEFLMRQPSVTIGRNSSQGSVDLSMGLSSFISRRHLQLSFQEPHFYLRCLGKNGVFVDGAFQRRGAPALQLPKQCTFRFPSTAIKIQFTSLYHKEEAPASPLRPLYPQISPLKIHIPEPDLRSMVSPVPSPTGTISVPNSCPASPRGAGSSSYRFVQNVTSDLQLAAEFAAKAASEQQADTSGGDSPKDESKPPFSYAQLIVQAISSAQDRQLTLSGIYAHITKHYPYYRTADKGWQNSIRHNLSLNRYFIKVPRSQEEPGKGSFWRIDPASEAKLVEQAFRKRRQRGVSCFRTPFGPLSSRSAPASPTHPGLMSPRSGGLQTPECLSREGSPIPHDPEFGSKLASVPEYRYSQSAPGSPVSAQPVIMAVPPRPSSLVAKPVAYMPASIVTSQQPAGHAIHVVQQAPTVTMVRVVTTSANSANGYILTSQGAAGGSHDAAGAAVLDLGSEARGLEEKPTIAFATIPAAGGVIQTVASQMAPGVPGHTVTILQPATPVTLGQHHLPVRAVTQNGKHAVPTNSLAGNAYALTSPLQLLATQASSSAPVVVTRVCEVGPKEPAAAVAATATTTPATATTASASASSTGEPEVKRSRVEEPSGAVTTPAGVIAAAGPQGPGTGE
inactive: [1] 0.113 | [2] 0 | [3] 0.054 | [4] -0.307 | [5] 0.425 | [6] 0.355 | [7] -0.075 | [8] 0.61 | [9] 0.394 | [10] 0.352 | [11] 0.046 | [12] 0.121 | [14] -0.027 | [15] 0.015 | [16] 0.111 | [17] 0.052 | [18] -0.002 | [19] -0.05 | [20] 0.154
active: [13] -1.03

FERMT3 (UniProt Q86UX7)
Chain of UniProt Q86UX7 (Q86UX7 whole entry, looked up): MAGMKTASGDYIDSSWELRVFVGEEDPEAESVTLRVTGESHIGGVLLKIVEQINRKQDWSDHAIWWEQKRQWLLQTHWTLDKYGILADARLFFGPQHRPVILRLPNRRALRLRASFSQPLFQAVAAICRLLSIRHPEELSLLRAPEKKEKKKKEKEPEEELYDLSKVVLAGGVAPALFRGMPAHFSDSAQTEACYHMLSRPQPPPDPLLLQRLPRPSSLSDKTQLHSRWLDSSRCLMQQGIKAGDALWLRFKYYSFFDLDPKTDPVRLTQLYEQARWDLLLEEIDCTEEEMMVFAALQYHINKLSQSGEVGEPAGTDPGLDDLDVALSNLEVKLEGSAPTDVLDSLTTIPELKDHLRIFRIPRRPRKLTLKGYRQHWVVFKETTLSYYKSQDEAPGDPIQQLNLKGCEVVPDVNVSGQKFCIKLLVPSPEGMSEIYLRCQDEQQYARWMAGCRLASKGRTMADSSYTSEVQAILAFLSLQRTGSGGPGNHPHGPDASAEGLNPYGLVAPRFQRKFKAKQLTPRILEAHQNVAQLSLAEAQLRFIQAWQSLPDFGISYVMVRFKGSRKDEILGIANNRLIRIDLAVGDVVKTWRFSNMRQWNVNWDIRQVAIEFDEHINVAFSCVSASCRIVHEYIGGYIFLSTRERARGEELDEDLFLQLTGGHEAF
inactive: [1] 0.019 | [2] 0.076 | [3] 0.091 | [4] -0.003 | [5] 0.028 | [6] 0.02 | [7] 0.011 | [8] 0.008 | [9] -0.006 | [10] 0.012 | [11] -0.019 | [12] -0.036 | [13] -0.039 | [14] 0.01 | [15] -0.048 | [16] -0.091 | [17] -0.022 | [18] -0.002 | [19] -0.009 | [20] 0.003

GEMIN6 (UniProt Q8WXD5)
Chain of UniProt Q8WXD5 (Q8WXD5 whole entry, looked up): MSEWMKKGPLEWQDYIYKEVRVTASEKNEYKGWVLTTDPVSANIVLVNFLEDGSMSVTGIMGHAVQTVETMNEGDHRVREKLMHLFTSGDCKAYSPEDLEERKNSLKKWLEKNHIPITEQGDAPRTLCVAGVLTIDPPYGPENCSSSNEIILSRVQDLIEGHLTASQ
inactive: [1] -0.002 | [2] 0.02 | [3] -0.042 | [4] 0.027 | [5] -0.022 | [6] 0.065 | [7] 0.125 | [8] -0.012 | [9] -0.002 | [10] -0.045 | [11] 0.035 | [12] 0.021 | [13] 0.016 | [14] 0.188 | [15] -0.03 | [16] -0.012 | [17] -0.226 | [18] 0.046 | [19] -0.004 | [20] 0.03

HNRNPF (UniProt P52597)
Chain of UniProt P52597 (P52597 whole entry, looked up): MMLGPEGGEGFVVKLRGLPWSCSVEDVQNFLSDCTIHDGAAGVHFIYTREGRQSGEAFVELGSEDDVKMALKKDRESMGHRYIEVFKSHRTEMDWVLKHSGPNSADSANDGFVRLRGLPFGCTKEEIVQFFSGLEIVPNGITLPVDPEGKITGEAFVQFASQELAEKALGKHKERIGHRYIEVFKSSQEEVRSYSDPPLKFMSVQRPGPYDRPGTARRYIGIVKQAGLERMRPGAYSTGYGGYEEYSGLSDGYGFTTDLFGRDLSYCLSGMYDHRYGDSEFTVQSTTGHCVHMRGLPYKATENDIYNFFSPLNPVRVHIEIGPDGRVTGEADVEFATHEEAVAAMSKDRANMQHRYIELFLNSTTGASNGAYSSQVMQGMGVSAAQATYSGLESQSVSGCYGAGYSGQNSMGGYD
inactive: [1] 0.02 | [2] 0.126 | [3] -0.036 | [4] -0.034 | [5] -0.098 | [6] 0.017 | [7] 0.079 | [8] 0.003 | [9] -0.044 | [10] -0.044 | [11] -0.143 | [12] -0.023 | [13] -0.1 | [14] 0.098 | [15] -0.086 | [17] 0.069 | [18] 0.018 | [19] 0.05 | [20] -0.087
active: [16] -0.279

IFITM3 (UniProt Q01628)
Chain of UniProt Q01628 (Q01628 whole entry, looked up): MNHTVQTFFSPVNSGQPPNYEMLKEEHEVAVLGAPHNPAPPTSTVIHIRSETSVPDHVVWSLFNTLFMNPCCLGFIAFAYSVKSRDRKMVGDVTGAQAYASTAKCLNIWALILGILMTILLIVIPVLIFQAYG
active: [3] -0.471
inactive: [1] -0.093 | [2] -0.031 | [4] 0.042 | [5] -0.041 | [6] 0.058 | [7] 0.118 | [8] -0.01 | [9] -0.016 | [10] -0.03 | [11] -0.067 | [12] -0.02 | [13] -0.241 | [14] 0.031 | [15] 0.108 | [16] -0.082 | [17] 0.008 | [18] -0.181 | [19] -0.207 | [20] 0.163

GCLM (UniProt P48507)
Chain of UniProt P48507 (P48507 whole entry, looked up): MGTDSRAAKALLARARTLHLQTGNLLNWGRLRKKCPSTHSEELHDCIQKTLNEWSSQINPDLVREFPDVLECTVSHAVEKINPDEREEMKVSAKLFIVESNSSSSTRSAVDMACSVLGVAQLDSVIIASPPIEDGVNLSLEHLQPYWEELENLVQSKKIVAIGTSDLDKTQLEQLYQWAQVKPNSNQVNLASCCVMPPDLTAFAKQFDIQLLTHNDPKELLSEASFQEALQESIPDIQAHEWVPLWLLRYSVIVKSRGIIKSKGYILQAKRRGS
inactive: [1] -0.054 | [2] 0.199 | [3] 0.014 | [4] -0.019 | [5] -0.078 | [6] 0.088 | [7] -0.006 | [8] 0.064 | [9] -0.008 | [10] -0.035 | [11] -0.065 | [12] -0.038 | [13] 0.106 | [14] 0.002 | [15] -0.104 | [16] -0.034 | [17] 0.02 | [18] 0.049 | [19] -0.078 | [20] -0.023

HRC (UniProt P23327)
Chain of UniProt P23327 (P23327 whole entry, looked up): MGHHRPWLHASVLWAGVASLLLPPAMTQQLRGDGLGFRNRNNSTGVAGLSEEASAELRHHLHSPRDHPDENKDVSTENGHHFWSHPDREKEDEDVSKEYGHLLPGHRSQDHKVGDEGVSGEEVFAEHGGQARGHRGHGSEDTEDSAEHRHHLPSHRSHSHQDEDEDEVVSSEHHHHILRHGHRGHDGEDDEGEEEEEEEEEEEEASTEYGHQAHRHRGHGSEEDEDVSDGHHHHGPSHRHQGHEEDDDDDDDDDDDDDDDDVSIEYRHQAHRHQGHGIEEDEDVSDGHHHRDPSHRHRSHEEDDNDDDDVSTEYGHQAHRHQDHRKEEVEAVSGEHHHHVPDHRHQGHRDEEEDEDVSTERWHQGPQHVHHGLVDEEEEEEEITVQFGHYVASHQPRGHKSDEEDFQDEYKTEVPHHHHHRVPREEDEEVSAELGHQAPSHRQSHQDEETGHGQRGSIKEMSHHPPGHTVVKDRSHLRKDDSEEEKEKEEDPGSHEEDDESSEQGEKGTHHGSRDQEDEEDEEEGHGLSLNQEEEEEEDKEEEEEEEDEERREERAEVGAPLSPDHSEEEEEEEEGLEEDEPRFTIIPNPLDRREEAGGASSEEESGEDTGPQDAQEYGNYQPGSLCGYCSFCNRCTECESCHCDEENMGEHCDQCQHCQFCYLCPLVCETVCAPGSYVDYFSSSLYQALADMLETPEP
inactive: [1] 0.012 | [2] -0.056 | [3] 0.042 | [4] -0.018 | [5] 0.005 | [6] 0.023 | [7] -0.021 | [8] -0.087 | [9] 0.041 | [10] 0.045 | [11] 0.002 | [12] 0.003 | [13] 0.041 | [14] -0.039 | [15] 0.132 | [16] 0.074 | [17] 0.011 | [18] 0.019 | [19] 0.011 | [20] -0.033
